Data taken from the supplement of paper PMC12339681.
Where a name gives a salt, the structure may show the parent alone.

Each compound was assayed on PBMC-derived induced microglia-like cells (piMGLC) (assay: synaptosome phagocytic index relative to DMSO control (fraction of DMSO); higher = more phagocytosis). Conditions: concentration: 10 uM (2 uM for compounds listed in Table S2); pretreatment time: 24 h; assay time: 3 h.
For `Cn1cnc2c(F)c(Nc3ccc(Br)cc3Cl)c(C(=O)NOCCO)cc21` [Selumetinib], the synaptosome phagocytic index was 0.811.
`COc1ccccc1OCC(O)COC(N)=O` (centres undefined) [Methocarbamol] gave a synaptosome phagocytic index of 0.902.
`NCC(=O)CCC(=O)O` [5-Aminolevulinic_acid_(hydrochloride)] gave a synaptosome phagocytic index of 0.444.
For `Cc1cnc(-c2cc(N3CCN(C(=O)CCS(C)(=O)=O)CC3)ncc2Cl)c(C)c1`, the synaptosome phagocytic index was 0.665.
`Cn1c(OCC2CCC(C(F)(F)F)CC2)nn2c(C3CCOCC3)ncc2c1=O` (centres undefined) showed a synaptosome phagocytic index of 0.831.
`N[C@H](C(=O)O)[C@@H]1CC(Cl)=NO1` [Acivicin] was tested, and the synaptosome phagocytic index was 0.68.
In the case of `COc1cc(C(=O)Nc2cc(OC(F)(F)F)ccc2-n2cncn2)ccc1OCC1CC1`, the synaptosome phagocytic index is reported as 0.921.
Compound `CN1C(=O)C(Cc2c[nH]c3ccccc23)NC1=S` (centres undefined) [Necrostatin-1] has a synaptosome phagocytic index of 0.88.
Compound `CC(C)c1ccc(NC(=O)c2c(-c3cc(F)ccc3F)ccnc2N2CC[C@H](F)C2)cn1` [Nav1.1_activator_1] has a synaptosome phagocytic index of 0.451.
For `CC(=O)N[C@@H](CS)C(=O)O` [Acetylcysteine], the synaptosome phagocytic index was 0.86.
`CC(=O)[C@H]1CC[C@H]2[C@@H]3CCC4=CC(=O)CC[C@]4(C)[C@H]3CC[C@]12C` [Progesterone] was tested, and the synaptosome phagocytic index was 0.761.
In the case of `CCCCNc1ncc2c(-c3ccc(CN4CCN(C)CC4)cc3)cn([C@H]3CC[C@H](O)CC3)c2n1`, the synaptosome phagocytic index is reported as 0.246.
Work on `Cc1cc(-c2nncc3c(C(C)(C)C)c(OCc4ncnn4C)nn23)no1` yielded a synaptosome phagocytic index of 0.814.
With `Cn1cc(-c2c[nH]c3ncnc(N4CCOCC4)c23)cc1C#N` the synaptosome phagocytic index was 1.32.
For `Nc1nc(NC2CC2)c2ncn([C@H]3C=C[C@@H](CO)C3)c2n1` [Abacavir_(sulfate)], the synaptosome phagocytic index was 1.1.
Compound `Nc1ccn([C@@H]2O[C@H](CO)[C@@H](O)[C@@H]2O)c(=O)n1` [Cytarabine] has a synaptosome phagocytic index of 0.44.
With `NC(=O)c1cnccn1` [Pyrazinamide] the synaptosome phagocytic index was 1.21.
With `CN(C)CCCN1c2ccccc2CCc2ccccc21` [Imipramine_(hydrochloride)] the synaptosome phagocytic index was 0.863.
`CS(=O)(=O)OCCCCOS(C)(=O)=O` [Busulfan] gave a synaptosome phagocytic index of 0.829.
`O=C1Cc2cc(CCN3CCN(c4nsc5ccccc45)CC3)c(Cl)cc2N1` [Ziprasidone_(hydrochloride_monohydrate)] gave a synaptosome phagocytic index of 0.51.
For `Nc1ccn([C@@H]2CS[C@H](CO)O2)c(=O)n1` [Lamivudine], the synaptosome phagocytic index was 0.89.
Compound `CC1(C)S[C@@H]2[C@H](NC(=O)[C@H](N)c3ccc(O)cc3)C(=O)N2[C@H]1C(=O)O` [Amoxicillin_(trihydrate)] has a synaptosome phagocytic index of 0.942.
For `C[C@@]1(c2cc(NC(=O)c3ccc(C#N)cn3)ccc2F)C=CSC(N)=N1` [Atabecestat], the synaptosome phagocytic index was 0.547.
`CC(=O)NCCCS(=O)(=O)O` [Acamprosate_(calcium)] was tested, and the synaptosome phagocytic index was 0.864.
